The full ranking holds about 68,000 sequences; the median of “fluorescence intensity (a.u.)” is about 9,100, and the highest 2% start at about 16,000. For the sample, the highest values were picked, then their nearest neighbours and some sequences at random.

This experiment deals with OsWRKY34 (Oryza sativa, UniProt Q0JBA9 1-250). Kind of experiment: protein-binding microarray (RPBM); PBS, 2% BSA, 51.3 ng/ul salmon testes DNA, 50 uM zinc acetate, 200 nM TF, 25 C, 1 h; high values mean tight binding. The settings on record: protein: recombinant; tags: N-terminal polyhistidine and DsRed monomer fusion (pET32a); label: CyDye5-dUTP incorporated in the synthesized complementary strand; 3' TTTTT single-stranded linker to array surface; dsDNA, one strand shown. In a few lines: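 Binding signal is reported as fluorescence intensity per feature (arbitrary units) from an Axon 4000B scanner. Incubation used 200 nM of each Ni–NTA-purified, N-terminally polyhistidine- and DsRed-fused transcription factor from E. coli BL21-CodonPlus on a double-stranded custom Agilent array for 1 h at 25 °C, with 50 µM zinc acetate in the buffer, followed by washing.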
OsWRKY34, sequence (Q0JBA9 entry or part of it): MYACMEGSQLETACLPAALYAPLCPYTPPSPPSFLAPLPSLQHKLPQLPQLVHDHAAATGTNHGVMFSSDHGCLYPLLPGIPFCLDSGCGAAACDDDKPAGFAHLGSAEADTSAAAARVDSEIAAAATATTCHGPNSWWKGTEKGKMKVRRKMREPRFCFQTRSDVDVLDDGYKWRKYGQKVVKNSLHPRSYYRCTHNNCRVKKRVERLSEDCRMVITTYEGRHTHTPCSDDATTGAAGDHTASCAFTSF
As to “CTTGCCGGCCTCCACCGCTAATGTTTGTGCACACAGAAAACGGAGTCACCTAGTGCAG”, the binding signal was 8330 fluorescence intensity (a.u.). “CACATGCTTATACCGTTCGTGCTGGAGTTCCTGATCGATGCGGAGTCACCTAGTGCAG”: the binding signal is 8070 fluorescence intensity (a.u.). The figure for “GGCGGAGGGAGGGAGGGGAAGTCGGTGGTGAGGTGGCGTGCGGAGTCACCTAGTGCAG” is 12900 fluorescence intensity (a.u.); for “CAAATTCTAGACTTTTTGGTGGGTTGCGTGCGAGGGGTGGCGGAGTCACCTAGTGCAG” it is 10500 fluorescence intensity (a.u.); for “TCCATTTCCTTGTTTGGTTGGGTGGATGAGAATGGATTGACGGAGTCACCTAGTGCAG” it is 9010 fluorescence intensity (a.u.).

Regarding “TGGCCGCGGCTGCTGCTGAGTGTGGTGGTGGTGGGAGGCACGGAGTCACCTAGTGCAG”, the binding signal was 8880 fluorescence intensity (a.u.). “GTTAACTTTTTAGAACATGTTTGACCGTTCGTCTTATTCACGGAGTCACCTAGTGCAG”: the binding signal was 8930 fluorescence intensity (a.u.). The value for “ACCCCACCTGTCAGACAACCCCACCGCCGCTTCGCTTCACCGGAGTCACCTAGTGCAG” was 17300 fluorescence intensity (a.u.). Turning to “CCACGCCGCACCCACCCACTGCCCGTTCCGTTCCGGCGACCGGAGTCACCTAGTGCAG”, the binding signal was 10900 fluorescence intensity (a.u.). The figure for “GCCATATTATTTTTCCTTTGTCCTAATTAATGTTAGAAATCGGAGTCACCTAGTGCAG” is 9440 fluorescence intensity (a.u.); for “GCCAACCGCATGCCGTCCCCGATGCCGCCCGCCGTCAACCCGGAGTCACCTAGTGCAG” it is 8290 fluorescence intensity (a.u.). The figure for “TCCACCTCCTAGCGAAATGCATGGTTGGCCAAACAACACACGGAGTCACCTAGTGCAG” is 8300 fluorescence intensity (a.u.).

As to “CGGGCGGCGGGTGCGGACTGCGGAGGAGGCTGGCGGGGCACGGAGTCACCTAGTGCAG”, the binding signal was 8630 fluorescence intensity (a.u.). The figure for “AATTACTATAACACATCTTCCTAACAAATGCACCTCAATACGGAGTCACCTAGTGCAG” is 8050 fluorescence intensity (a.u.). The figure for “ACATCTTATTTCCCTGGGTGGGGAGATTCTAGTTAAAATTCGGAGTCACCTAGTGCAG” is 19000 fluorescence intensity (a.u.); for “GGTGGTCGGGGCTCTGACGCGGCGGGGCGGCGGAGGTGGTCGGAGTCACCTAGTGCAG” it is 10800 fluorescence intensity (a.u.); for “ATCTTGGGAAGGCCGTTACTCACTCTAGACTTTACTCCTCCGGAGTCACCTAGTGCAG” it is 8270 fluorescence intensity (a.u.). The figure for “TGTGTGTATGCGTTTATAGGAGTAACTGTGTGTGCGTTTACGGAGTCACCTAGTGCAG” is 8150 fluorescence intensity (a.u.); for “CCGCCGCCATCAAGTCCGCCATCATGACCACCGGTGAGAACGGAGTCACCTAGTGCAG” it is 8490 fluorescence intensity (a.u.). Take “CGTCCTTATTGTGGTTTTCCACGTGTTTGTCTCTGTGTTTCGGAGTCACCTAGTGCAG”: the binding signal was 13300 fluorescence intensity (a.u.). Take “ACGGTGGCGTTGTGCCCTGTGATGGTGTCCGCGTTGTGTCCGGAGTCACCTAGTGCAG”: the binding signal was 8990 fluorescence intensity (a.u.). The value for “CGGCGGGTGGGGCGGTGGCGGTGAGGGATGCGGTGGTGGCCGGAGTCACCTAGTGCAG” was 10700 fluorescence intensity (a.u.). Regarding “CGCCTCGACGGGTTTGGATCTCGGGGTGGGATTAGAGGGGCGGAGTCACCTAGTGCAG”, the binding signal is 12900 fluorescence intensity (a.u.). The figure for “TTCTTGCTAGTTCTTGTAGTATCTGGTTCTTGCTAGTTCTCGGAGTCACCTAGTGCAG” is 10800 fluorescence intensity (a.u.); for “TCCTCCTTTCTCGCTCTCGCTCTGTCCGATCGGAGCCATGCGGAGTCACCTAGTGCAG” it is 8490 fluorescence intensity (a.u.); for “TGTTATATTTGTATTTGTGCTTTGCTTCTTCTAGGCTTTTCGGAGTCACCTAGTGCAG” it is 8740 fluorescence intensity (a.u.). Turning to “AGTGCTGGAGGAGGGAGGCGGGGAGGGGAGCCATCAGCCACGGAGTCACCTAGTGCAG”, the binding signal is 17300 fluorescence intensity (a.u.).

For “GGGTGAAAATGTCTGGTTTTGTGGTTTAAGGGTGTAATTCCGGAGTCACCTAGTGCAG”, the binding signal was 8700 fluorescence intensity (a.u.). Turning to “CATTACCGCCACCTTCGATGCCGCCGCCTGCCGCTACCCGCGGAGTCACCTAGTGCAG”, the binding signal is 8580 fluorescence intensity (a.u.).

“AGTTCTTGGAGTCACATGGTTGGTGGTGGTGTGGGCAGTTCGGAGTCACCTAGTGCAG”: the binding signal is 14200 fluorescence intensity (a.u.).

Regarding “CAATTCACGCCACCCGCTCCGCCTCTCGCCGCCTCGACCGCGGAGTCACCTAGTGCAG”, the binding signal was 11000 fluorescence intensity (a.u.).

“CTTTGGTCAAAGTCAAATTGTTTTAAGTTTGACCAAGTTTCGGAGTCACCTAGTGCAG”: the binding signal was 19600 fluorescence intensity (a.u.). The value for “CTAAATGTTTGACACCGTTGACTTTTTTAAATATGTTTGACGGAGTCACCTAGTGCAG” was 23300 fluorescence intensity (a.u.); that for “ATGGTGGCCGGTCTTTTTTCCTCTTCGCTCGATGCCAAAACGGAGTCACCTAGTGCAG” was 8270 fluorescence intensity (a.u.). With “ACTTTATCTTTGCCGCCGGCCGCCACAACTGCTTCTACGGCGGAGTCACCTAGTGCAG”, the binding signal is 9180 fluorescence intensity (a.u.). Take “GTGGGCGTGGGCCCCGCGTCCTGTGGTGGTGGTGGGTGCTCGGAGTCACCTAGTGCAG”: the binding signal was 9200 fluorescence intensity (a.u.).

Regarding “TTGGCCATGTTAATGTTTTACTGATCATCAATTTGGTTACCGGAGTCACCTAGTGCAG”, the binding signal is 8980 fluorescence intensity (a.u.).

With “CGTTGGAAAGCTACTGTTTTGACCCGTTCACACCACTACGCGGAGTCACCTAGTGCAG”, the binding signal was 9680 fluorescence intensity (a.u.). The value for “AGGTGGTGTTTGGTTGGAGGGGCTAAAGTGGGGCTAAACTCGGAGTCACCTAGTGCAG” was 20000 fluorescence intensity (a.u.); that for “ATCTCTCTCATATTCCTTCGATCTGCAGCTTGTACGTTGGCGGAGTCACCTAGTGCAG” was 14500 fluorescence intensity (a.u.); that for “AAATTCAAACTAGTTTCTACATAGCCTCTTTTCTCTATTTCGGAGTCACCTAGTGCAG” was 10900 fluorescence intensity (a.u.). The value for “TACATCATCTAGTGTTGCAGCAGCAGTGTGTGTAAGAGGACGGAGTCACCTAGTGCAG” was 28500 fluorescence intensity (a.u.); that for “CCATCACCACCTCCCGATCCGCGCGCTTTCTCTCCCGCGCCGGAGTCACCTAGTGCAG” was 9090 fluorescence intensity (a.u.). For “TGGTTGTGTTCTTGTTGGCTTATACCTTTTTTATGTTTTGCGGAGTCACCTAGTGCAG”, the binding signal is 9260 fluorescence intensity (a.u.). The value for “CCACCTGCTCGCCGTCGACGCCGCCCTCGCCATCTTCAATCGGAGTCACCTAGTGCAG” was 12800 fluorescence intensity (a.u.); that for “CTAGTGAGGGGCGGGCGGGCGGGCAAGGGGAGCGGATGGGCGGAGTCACCTAGTGCAG” was 19100 fluorescence intensity (a.u.).

(Values after PMC7819943, “Rice protein-binding microarrays: a tool to detect cis-acting elements near promoter regions in rice”.)
